Results filed as inconclusive are left out. The source made the active and inactive calls. Calls come from the whole dose curve; as a rule, active = well fitted curve in the direction sought with a large enough effect; inconclusive = small, poorly fitted or top-dose-only effect, or another doubt; inactive = no such curve, though single readings can be large; an effect the other way counts as inactive or inconclusive.
Legend:
[1] = qHTS of pediatric cancer cell lines to identify multiple opportunities for drug repurposing: Confirmatory screen for control Hh wild type fibroblast cells (AID 1347121); note: nearly all actives have a fitted effect of over 70% in size
Outline: (§1)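 Cells (500-1,000/well) rested 5 h, then received compounds for 48 h; metabolically active cells were measured by CellTiter-Glo luminescence. Final concentrations spanned up to 46 µM (MIPE, 11-point) or 0.59 nM-46 µM (NPC, 8-point) in primary screens, 11-point in follow-ups.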

[2] = qHTS of pediatric cancer cell lines to identify multiple opportunities for drug repurposing: Confirmatory screen for Rh41 cells (AID 1347123);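 note: 48 h compound exposure; nearly all actives have a fitted effect of over 60% in size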; note: potency is the fitted concentration of half-maximal effect
Outline: as §1

[3] = qHTS of pediatric cancer cell lines to identify multiple opportunities for drug repurposing: Confirmatory screen for Rh30 cells (AID 1347126); note: nearly all actives have a fitted effect of over 55% in size; note: potency is the fitted concentration of half-maximal effect
Outline: as §1

[4] = qHTS of pediatric cancer cell lines to identify multiple opportunities for drug repurposing: Confirmatory screen for SK-N-SH cells (AID 1347129);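 note: cells exposed to compound for 48 h before viability read; nearly all actives have a fitted effect of over 60% in size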; note: potency is the fitted concentration of half-maximal effect
Outline: as §1

[5] = test system: Zika virus NS2B-NS3 protease; assay: Primary screen GU AMC qHTS for Zika virus inhibitors (AID 1347154); note: nearly all actives have a fitted effect of over 70% in size
Outline: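 Fluorogenic AMC-substrate cleavage by noncovalent NS2B-NS3 protease complex (25 nM, pH 8.0 Tris buffer with Tween 20) followed for 15 minutes at room temperature (~20% conversion). Percent inhibition from ex340/em450 signal change, fitted by 4-parameter Hill equation.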

[6] = qHTS of pediatric cancer cell lines to identify multiple opportunities for drug repurposing: Confirmatory screen for RD cells (AID 1347124);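 note: cells exposed to compound for 48 h before viability readout; nearly all actives have a fitted effect of over 65% in size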
Outline: as §1

[7] = qHTS of pediatric cancer cell lines to identify multiple opportunities for drug repurposing: Confirmatory screen for Rh18 cells (AID 1347125); note: nearly all actives have a fitted effect of over 55% in size
Outline: as §1

[8] = qHTS of pediatric cancer cell lines to identify multiple opportunities for drug repurposing: Confirmatory screen for Saos-2 cells (AID 1347127); note: nearly all actives have a fitted effect of over 60% in size
Outline: as §1

[9] = qHTS of pediatric cancer cell lines to identify multiple opportunities for drug repurposing: Confirmatory screen for OHS-50 cells (AID 1347128);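 note: compound exposure lasted 48 h at 37 degrees C; nearly all actives have a fitted effect of over 55% in size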; note: potency is the fitted concentration of half-maximal effect
Outline: as §1

[10] = target: N-terminal Xaa-Pro-Lys N-methyltransferase 1 (Homo sapiens) (UniProt Q9BV86); assay: qHTS Assay for Inhibitors of N-terminal methyltransferase 1 (NTMT1): LOPAC validation of the NTMT1 SAHH-coupled ThioGlo3 Assay (AID 1347143);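 note: SAH from peptide methylation measured as thiol fluorescence via SAHH coupling and ThioGlo3; nearly all actives have a fitted effect of over 70% in size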; note: potency is the fitted concentration of half-maximal effect
Outline: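 NTMT1 125nM + cpds (various conc.), 1 min RT; add SAM 100uM/SAHH 10uM/ThioGlo3 15uM (addition mix). SAHH-coupled thiol detection, Ex340/Em450, t0 and 30 min RT; signal normalized to background. LOPAC 1280-cpd pilot.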

[11] = test system: Zika virus NS2B-NS3 protease (unlinked); assay: Optimization of GU AMC qHTS for Zika virus inhibitors: Unlinked NS2B-NS3 protease assay (AID 1347151); note: nearly all actives have a fitted effect of over 80% in size; note: potency is the fitted concentration of half-maximal effect
Outline: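 Fluorescence read-out (340 nm ex / 450 nm em) of AMC peptide cleavage, taken immediately and after 15 min at room temperature (~20% conversion). Enzyme was the unlinked NS2B–NS3 complex at 25 nM in Tris pH 8.0 buffer.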

[12] = test system: Zika virus NS2B-NS3 protease (linked construct); assay: Confirmatory screen NINDS AMC qHTS for Zika virus inhibitors (AID 1347152);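 note: AMC fluorescence gain from cleaved Bz-Nle-KRR-AMC substrate over 15 min; top concentration of the series differs between compounds; nearly all actives have a fitted effect of over 70% in size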
Outline: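 Linked NS2B-NS3 1 nM, Tris pH 8.0/0.01% Tween 20; cpd 15 min RT dark; + Nle-KRR-AMC 10 µM (Km 18.3 µM); read 0 and 15 min, 340/450 nm; %inh vs controls, 4-param Hill.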

[13] = test system: Zika virus NS2B-NS3 protease (unlinked complex); assay: Confirmatory screen GU AMC qHTS for Zika virus inhibitors (AID 1347153); note: nearly all actives have a fitted effect of over 70% in size
Outline: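 Compounds were preincubated 15 min at room temperature with 25 nM noncovalent NS2B-NS3 protease at pH 8.0; AMC substrate added at 10 microM and 15-min fluorescence gain (340/450 nm) converted to percent inhibition, fitted 4-parameter.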

[14] = Confirmatory screen NINDS Rhodamine qHTS for Zika virus inhibitors (AID 1347161);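 note: purified Zika NS2B-NS3 protease with linked NS2B cofactor domain and Rhodamine110 peptide substrate; series mostly up to about 110 µM; nearly all actives have a fitted effect of over 60% in size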
Outline: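 Aprotinin served as in-plate control. Conditions: 25 nM linked NS2B-NS3, pH 8.0 Tris buffer, titrated compounds, 15 min preincubation and 15 min reaction with 1.5 microM Rhod110 substrate at room temperature.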

Measured: Potency

N-terminal Xaa-Pro-Lys N-methyltransferase 1 (Homo sapiens), sequence (Q9BV86 whole entry, looked up): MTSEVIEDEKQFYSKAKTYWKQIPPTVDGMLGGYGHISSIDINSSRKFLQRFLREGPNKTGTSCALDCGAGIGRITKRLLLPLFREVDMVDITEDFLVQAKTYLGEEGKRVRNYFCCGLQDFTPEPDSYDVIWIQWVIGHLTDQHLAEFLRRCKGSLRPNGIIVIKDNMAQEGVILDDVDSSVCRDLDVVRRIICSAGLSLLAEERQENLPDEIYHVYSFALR

S=C(SSC(=S)N1CCCCC1)N1CCCCC1
active: [2] 0.329 µM | [3] 36.9 µM
inactive: [1] | [4] | [5]

CC(C)(C)C(O)C(Oc1ccc(Cl)cc1)n1cncn1 (centres undefined)
inactive: [1] | [2] | [6] | [7] | [3] | [8] | [9] | [4] | [5]

CCC(=O)OC1CCC2C3CCC4=CC(=O)CC[C@@]4(C)C3CC[C@]12C (some centres undefined)
inactive: [1] | [6] | [7] | [3] | [8] | [9] | [4] | [5]

COc1cc(C(O)CN)ccc1O (centres undefined)
inactive: [10] | [11]

c1ccc(C2(c3ccccc3)CC2C2=NCCN2)cc1 (centres undefined)
inactive: [10] | [11]

NC(=NCCC[C@H](N)C(=O)O)N[N+](=O)[O-]
inactive: [10] | [11] | [5]

NC1CC1c1ccccc1 (centres undefined)
inactive: [10] | [11] | [5]

CCCN1CCC[C@H](c2cccc(O)c2)C1
inactive: [10] | [11]

CC(C)NC(C)Cc1ccc(I)cc1 (centres undefined)
inactive: [10] | [11]

CC(C)Oc1cccnc1N(C)C1CCN(Cc2ccccc2)CC1
inactive: [12] | [13] | [14]
active: [10] 56.2 µM | [11] 29.9 µM

O=C(O)[C@@H]1CCN1
inactive: [10] | [11]

CO[C@H]1CCC(O[C@H]2C[C@H]([C@]3(C)CC[C@]4(C[C@H](O)[C@@H](C)[C@@H]([C@@H](C)C=C(C)C(=O)[C@H](C)C[C@H](C)C(=O)O)O4)O3)O[C@]3(O[C@@H]([C@H]4O[C@@](O)(CO)[C@H](C)C[C@H]4C)C[C@H]3C)[C@H]2C)O[C@H]1C (some centres undefined)
inactive: [6] | [3] | [5]
active: [2] 1.47 µM | [9] 2.61 µM | [4] 5.26 µM
